Screens deposited in PubChem BioAssay by National Center for Advancing Translational Sciences (NCATS).
An excerpt weighted towards active compounds, which were near 10% of everything screened.
Luciferase inh = Firefly luciferase inhibition profiling of diverse chemical library using quantitative high-throughput screening | Luciferin 4-monooxygenase (Photinus pyralis), P08659 | purified P. pyralis luciferase, luminescence, biochemical | Potency, µM (series often up to 115 µM), actives largely listed as inhibitors | 2.5% of 76,000 active | AID 1347043, 2019; further: nearly all actives have a fitted effect of over 65% in size
Target sequence (P08659 whole entry, looked up): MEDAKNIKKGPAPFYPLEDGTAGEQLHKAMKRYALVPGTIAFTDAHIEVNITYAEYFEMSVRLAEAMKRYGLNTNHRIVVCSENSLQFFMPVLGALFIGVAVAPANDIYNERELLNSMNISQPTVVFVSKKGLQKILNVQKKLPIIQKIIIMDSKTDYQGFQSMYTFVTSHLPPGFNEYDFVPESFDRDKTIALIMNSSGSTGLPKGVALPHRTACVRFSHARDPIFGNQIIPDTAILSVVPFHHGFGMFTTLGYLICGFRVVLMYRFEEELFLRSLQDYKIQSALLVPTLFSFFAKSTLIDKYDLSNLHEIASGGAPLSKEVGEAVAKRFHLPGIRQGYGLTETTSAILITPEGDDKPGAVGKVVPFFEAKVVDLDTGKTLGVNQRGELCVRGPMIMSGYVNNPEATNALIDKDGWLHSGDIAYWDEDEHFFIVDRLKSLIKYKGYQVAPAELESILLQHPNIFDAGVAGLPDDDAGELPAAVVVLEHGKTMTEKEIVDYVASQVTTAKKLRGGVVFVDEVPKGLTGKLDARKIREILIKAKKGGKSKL
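Purified 10nM P. pyralis luciferase with 10uM D-luciferin and 10uM ATP in 50mM Tris acetate pH 7.5, 10mM Mg acetate, 0.01% Tween-20, 0.05% BSA. qHTS titration; luminescence read by CCD imager.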
hNpr1 antagonist = Natriuretic polypeptide receptor (hNpr1) antagonism - Primary qHTS; Atrial natriuretic peptide receptor 1 (Homo sapiens), P16066; HEK293 hNpr1 GloSensor cGMP, ANP-stimulated luminescence; Potency, µM (titrated, usually from 46.3 µM), for the others: top-dose activity change, negative = inhibition, most hits filed as inhibitors; 1.6% of 76,000 active; AID 1347048, 2019; calls by dose curve; further: nearly all actives have a fitted effect of over 60% in size
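Compound pre-incubated 30 min at room temperature on GloSensor-loaded HEK293 cells stably carrying hNpr1 and the pGS-40F cGMP biosensor. Stimulation uses hNppA at 0.1 nM final; luminescence is taken at baseline and 20 min post-agonist.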
3T3 cytotox = Cytotoxic Profiling in NIH 3T3 Cell Line of Diverse Libraries Using Quantitative High-Throughput Screening; NIH 3T3 viability, CellTiter-Glo ATP luminescence, 48-72 h; Potency, µM (top dose mostly 96.7 µM), for the others: top-dose activity change, negative = cytotoxicity, usual class: inhibitors; 4.3% of 94,000 active; AID 1345082, 2018; further: nearly all actives have a fitted effect of over 55% in size
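NIH 3T3 cells at 400 cells/well received 23 nL of compound by pintool and were incubated 48 or 72 h at 37 °C. Viability was read as ATP-coupled CellTiter-Glo luminescence.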
GPT2 inhibitor = Primary qHTS assay for inhibitors of Glutamate pyruvate transaminase 2 (GPT2). Alanine aminotransferase 2 (Homo sapiens), Q8TD30. Recombinant GPT2, coupled pyruvate oxidase/HRP Amplex Red fluorescence. Potency, µM (highest dose often 57.7 µM), for inactives: at the top dose activity change, negative = inhibition, hits mostly inhibitors. 0.25% of 100,000 active; further: nearly all actives have a fitted effect of over 60% in size
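Fluorescence of coupled pyruvate oxidase/HRP/Amplex Red system (50uM Amplex, 30 min, dark) reports pyruvate formed by GPT2. Enzyme reaction: 10ng/uL GPT2, 2mM L-alanine, 250uM a-KG, 30 min room temperature, pH 7.5; 50uM AOA control.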
HEK293 tox = Cytotoxic Profiling in HEK 293 Cell Line of Diverse Libraries Using Quantitative High-Throughput Screening; HEK 293 viability, ATP luminescence (CellTiter-Glo), 48-72 h; Potency, µM (top dose mostly 115 µM), without a hit: at the highest dose activity change, negative = cytotoxicity, hits mostly inhibitors; 6.6% of 94,000 active; AID 1345083, 2018; further: nearly all actives have a fitted effect of over 60% in size
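Luminescence from cellular ATP, measured with CellTiter-Glo, indicates HEK 293 viability. Cells plated at 250 cells/well are treated with compound for 48 or 72 hr at 37 degree Celsius before reagent addition.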
The depositor's hits bear a star; i = inactive; ? = inconclusive; nt = not tested or not shown; [ ] = dose if it differs, or a comment. Unless noted, the call rests on the fitted dose curve; in most records, active means well fitted curve in the direction sought with a large enough effect; inconclusive means small, poorly fitted or top-dose-only effect, or another doubt; inactive means no such curve, though single readings can be large; an effect the other way counts as inactive or inconclusive. On the % scale 0 is the no-effect control and ±100 the full control effect; potency means the concentration at half of the fitted maximal effect.

SMILES | Luciferase inh | hNpr1 antagonist | 3T3 cytotox | GPT2 inhibitor | HEK293 tox
O=C(NC[C@H]1OC[C@@H](N(Cc2ccccc2)Cc2ccccc2)[C@@H]1O)Nc1ccccc1 | i | -13%[70.6 µM] | ? | -8%[88.5 µM] | 79µM*
COc1ccc(C(=O)N[C@H]2C[C@@H](Cc3cc(CN4CCOCC4)on3)C2(C)C)cc1 | i | 1%[70.6 µM] | -21%[138 µM] | 3%[88.5 µM] | ?
O=C(NCc1cccc(F)c1)C1CN(C2CCCC2)C(=O)N1 (centres undefined) | nt | nt | -18%[138 µM] | i | 1%[172 µM]
CSc1ccc(-c2cccc(CN3CCC(N[S+](=O)([O-])c4ccc(C)cc4)CC3)c2)cc1 | nt | nt | 14µM* | nt | 20µM*
Clc1cc(NC2CCCCCC2)n2nccc2n1 | i | 4%[70.6 µM] | ? | -24%[88.5 µM] | 89µM*
c1ccc(-c2nnc3ccc(N4CCc5ccccc5C4)nn23)nc1 | i | 4%[70.6 µM] | ? | 3%[88.5 µM] | 71µM*
COc1ccc(CN2C(=O)COC[C@H]2C(=O)Nc2cc(F)ccc2C)c(OC)c1 | nt | nt | ? | i | -2%
Cc1ncccc1OCC1CN(Cc2cccc(C(F)(F)F)c2)C(=O)c2c(ccnc2-c2ccc(OCC(=O)O)cc2)O1 (centres undefined) | i | 12% | ? | -10% | -3%
O=C(NCCc1ccccn1)[C@@H]1CCCN1c1ccnc2ccnn12 | nt | nt | ? | nt | -2%
COc1ccc(CN2CCC3(Cc4ccccc4CNC3=O)C2)cn1 (centres undefined) | nt | nt | -11% | i | -21%
CSc1ccc(-c2cccc(CN3CCC(NC(=O)Nc4ccc(Cl)cc4)CC3)c2)cc1 | nt | nt | 13µM* | nt | 22µM*
Cc1nn(-c2ccc(C(C)C)cc2)c(C)c1[C@@H]1C=C[C@@H](NC(=S)NC2CCCCC2)C1 | 10µM* | -14% | ? | 3% | ?
CC1=C[C@@H](CNC(=O)CC(C)(C)CC(=O)O)[C@H](C(C)C)C[C@H]1Cc1nc2c(C)cccc2[nH]1 | i | 2% | -18% | ? | -10%
Cc1ccc(CN2CC3(Cc4ccccc4C(=O)N3)C2)cc1 | nt | nt | ? | -3%[88.5 µM] | ?
COCCNC(=O)c1coc(COc2ccc3c(c2)C(c2cccc(F)c2)N(C(=O)C2CC2)CC3)n1 (centres undefined) | i | -9% | ? | i | ?
Cn1ncc2c(C(=O)Nc3ccc(F)cc3)cc(-c3ccc(C(F)(F)F)cc3)nc21 | nt | nt | -2% | nt | 0%
O=C(c1ccc2ccccc2n1)N1CCC(Cc2ccc(CN3CCOCC3)cc2)CC1 | nt | nt | ? | 1% | 35µM*
COc1ccc(-c2cc(C[C@H]3CNCC[C@H]3CC(=O)Nc3ccccc3)no2)cc1 | i | -21%[70.6 µM] | 40µM* | 4%[88.5 µM] | 45µM*
CCCC1c2nccn2CCCN1C(=O)c1n[nH]c(=O)c2ccccc12 (centres undefined) | i | 0% | -2% | i | -4%
COc1ccc(-c2cc(C(=O)NCc3ccccc3Cl)c3cnn(C)c3n2)cc1 | nt | nt | ? | i | ?
O=C(c1cccnc1)N1CCN(c2ccc3nnc(C4CC4)n3n2)CC1 | nt | nt | -26% | nt | 2%
COc1ccc(CC(=O)NC2CCN(C(=O)c3ccc(-c4cccc(OC)c4)cc3)CC2)cc1 | nt | nt | 35µM* | i | 45µM*
CC1(C)[C@H]2CC[C@@H](CNC(=O)c3ccc(Cl)nc3)[C@@H]1C2 | i | -7%[70.6 µM] | 79µM* | -3%[88.5 µM] | ?
O=C(NCCCc1ccccc1)c1nc2sccn2c1-c1ccc(F)cc1 | nt | nt | ? | i | 100µM*
Cc1ccsc1CN1CCn2nnc(CCC(=O)NCc3ccccc3)c2C1 | nt | nt | ? | i | ?
